KCNQ2 inh: KCNQ2 (rat) channel inhibition; CHO-K1 KCNQ2, FluxOR thallium flux, 20 min; active compounds read low; B-score at 10 µM; 310,000 compounds, 1.1% hits; AID 2156;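 active = fluorescence ratio B-score at most minus 3 library SDs, with starting brightness B-score within 2 library SDs, cut at about -5.5 in these data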
Target sequence (O88943 whole entry, looked up): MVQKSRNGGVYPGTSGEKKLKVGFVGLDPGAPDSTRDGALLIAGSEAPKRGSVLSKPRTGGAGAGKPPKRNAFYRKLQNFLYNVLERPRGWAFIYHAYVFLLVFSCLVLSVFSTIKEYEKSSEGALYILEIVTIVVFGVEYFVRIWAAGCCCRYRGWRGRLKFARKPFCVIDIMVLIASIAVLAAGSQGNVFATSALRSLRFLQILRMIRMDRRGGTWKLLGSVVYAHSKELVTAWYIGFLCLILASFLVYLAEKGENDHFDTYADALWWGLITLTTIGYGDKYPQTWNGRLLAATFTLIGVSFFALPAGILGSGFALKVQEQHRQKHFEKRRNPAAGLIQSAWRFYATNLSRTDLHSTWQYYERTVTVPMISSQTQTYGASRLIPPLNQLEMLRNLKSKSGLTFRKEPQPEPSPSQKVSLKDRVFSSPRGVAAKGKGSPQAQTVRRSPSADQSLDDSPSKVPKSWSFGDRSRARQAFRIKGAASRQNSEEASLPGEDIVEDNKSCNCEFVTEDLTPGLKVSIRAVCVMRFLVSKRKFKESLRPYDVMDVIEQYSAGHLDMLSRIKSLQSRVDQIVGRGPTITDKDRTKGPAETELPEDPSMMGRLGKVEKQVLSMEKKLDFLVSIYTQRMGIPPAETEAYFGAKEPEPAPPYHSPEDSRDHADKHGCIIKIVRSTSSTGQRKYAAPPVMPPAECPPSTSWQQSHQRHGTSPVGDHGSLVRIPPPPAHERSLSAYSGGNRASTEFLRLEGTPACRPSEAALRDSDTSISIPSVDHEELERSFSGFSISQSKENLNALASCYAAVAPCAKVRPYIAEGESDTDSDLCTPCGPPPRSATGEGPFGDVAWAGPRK
KCNQ2 enhance: enhances the rat KCNQ2 potassium channel; 310,000 compounds, 0.54% hits; AID 2239; B-score at 10 µM; CHO-K1 KCNQ2, FluxOR thallium flux fluorescence; active compounds read high;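 active = fluorescence ratio B-score at least 3 SD of library B-scores, with initial fluorescence B-score within 3 of them, cut at about 5.3 in these data; same plate scores as AID 2156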;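 note: B-score of peak minus minimum over baseline fluorescence ratio after K+ and Tl+ stimulus; positive B-score means potentiation of KCNQ2 with more thallium influx and brighter signal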
Each line names hits and unclear results; the compound was inactive in the other large screens. Shown are actives, neighbours in structure and some others; about 1.6% of the full set was active somewhere.

O=C(COc1ccc(Cc2ccccc2)cc1)c1ccc(F)cc1	KCNQ2 enhance 6.7
COc1ccc(S(=O)(=O)N2CCCCCC2)cc1C(=O)N(C)Cc1ccccc1F	KCNQ2 inh -5.8
COc1ccc2c(C)c(C(=O)N3CCN(Cc4ccccc4)CC3)oc2c1	KCNQ2 inh -6.19
Cc1nc2sc(C(c3ccc(F)cc3)N3CCN(C(=O)c4ccco4)CC3)c(O)n2n1 (stereo not drawn)	none
CC(=O)Nc1ccc(NC(=O)c2nc(S(=O)(=O)Cc3ccccc3)ncc2Cl)cc1	none (no result: KCNQ2 enhance)
CCc1ccc(-c2nc(CN3CCCC(C(=O)O)C3)c(C)o2)cc1 (stereo not drawn)	none (no result: KCNQ2 enhance)
O=C(c1ccco1)N1CCCC(c2nc3c(nnn3Cc3ccc(F)cc3)c(=O)[nH]2)C1 (stereo not drawn)	none
CC(=O)Nc1ccc(S(=O)(=O)N2CCC(C(=O)O)(c3ccccc3)CC2)cc1	none (no result: KCNQ2 enhance)
Nc1cccnc1Oc1ccc(F)cc1	none
CC(C)(C)NC(=O)COc1coc(CN2CCN(C(=O)c3ccco3)CC2)cc1=O	none (no result: KCNQ2 enhance)
Cc1cccc(OCC(=O)NC2CCCC2)c1	none
C=CCN1C(=O)C(Cc2ccccc2)S/C1=N/N=C/c1cccs1 (stereo not drawn)	none (no result: KCNQ2 enhance)
Cc1ccc(C)c(OCc2cc(C(=O)N3CCOCC3)no2)c1	none
CCn1cc(S(=O)(=O)NCCc2ccc(F)cc2)cn1	none (no result: KCNQ2 enhance)
CCc1cccc(C)c1NC(=O)c1cccc(N(C)C)c1	KCNQ2 inh -6.9
Cc1ccc(C(=O)CSc2cc(C)nc(SCC(=O)c3ccccc3)n2)cc1	none (no result: KCNQ2 enhance)
O=C(CSc1n[nH]c(-c2ccncc2)n1)Nc1ccccc1Cl	none (no result: KCNQ2 enhance)
CN(C)S(=O)(=O)c1ccc(NC(=O)CNc2cc(S(=O)(=O)N3CCCC3)ccc2OCC(F)(F)F)cc1	none
Cc1nc2scc(-c3ccccc3)c2c(=O)n1N	none
CC(CC(=O)NC(C)c1ccc2c(c1)OCCO2)c1ccccc1 (stereo not drawn)	KCNQ2 enhance 9.3
COc1ccc(NC(=O)CS(=O)c2ccc(Br)cc2)cc1 (stereo not drawn)	none (no result: KCNQ2 enhance)
O=C(COc1ccc(F)cc1)c1ccc2c(c1)CCCC2	none (no result: KCNQ2 enhance)
O=C(OC1Cn2c(=O)ccc(=O)n2C1)c1ccccc1	none
O=C(Nc1ccccc1N1CCCC1)c1cc(Cl)ccc1Cl	KCNQ2 inh -5.7
O=C(COC(=O)C1Cc2ccccc2CN1C(=O)c1ccccc1)Nc1ccc(SC(F)F)cc1 (stereo not drawn)	none (no result: KCNQ2 enhance)
COc1cc(NC(=O)c2cc(CC(C)C)on2)c(OC)cc1Cl	KCNQ2 inh -7.8
Cn1c(=O)c2c(ncn2CC(=O)N2CCN(S(=O)(=O)c3ccccc3)CC2)n(C)c1=O	none (no result: KCNQ2 enhance)
Cc1ccccc1Cn1nc(C)c(NC(=O)c2sc3ccccc3c2Cl)c1C	none
CCCC(NC(=O)CCc1c(C)c2cc3c(-c4ccccc4)coc3cc2oc1=O)C(=O)O (stereo not drawn)	none
CCCC(=O)Nc1c(-c2ccccc2Cl)c(=O)c2ccccc2n1C	none
O=C(O)c1ccccc1Nc1ccnc(C(F)(F)F)c1	none (no result: KCNQ2 enhance)
COc1ccc(CCNc2nc3ccccc3n3cnnc23)cc1OC	none
COc1ccc(S(=O)(=O)N2CCOCC2)cc1NC(=O)CN1CCN(C)CC1	none (no result: KCNQ2 enhance)
O=C(O)c1cc(-c2ccc(Cl)cc2)n(-c2cccc(Cl)c2)n1	none (no result: KCNQ2 enhance)
C=C(C)c1cccc(C(C)(C)NC(=O)Nc2ccccc2OCC)c1	KCNQ2 enhance 8.7
CC(C)(C)N(Cc1ccccc1)C(=O)c1cc2ccccc2o1	KCNQ2 inh -5.9
CCCCCCCC[n+]1cccc2c3ccccc3ccc21	none
Cc1nn2c(N3CCN(C(=O)c4ccco4)CC3)cc(C(C)(C)C)nc2c1-c1ccccc1	KCNQ2 inh -6.5
O=c1cc(CN2CC(O)Cc3ccc4ccccc4c32)nc2sccn12 (stereo not drawn)	none
CCN(CC)S(=O)(=O)c1cccc(C(=O)NC(C(=O)NC2=NCCS2)C(C)C)c1 (stereo not drawn)	none
COc1cccc(NC(=O)N(C2CCCCC2)C(C)c2cccs2)c1 (stereo not drawn)	KCNQ2 inh -5.7
Cc1ccc2ncc(S(=O)(=O)c3ccccc3)c(N3CCCCC3C)c2c1 (stereo not drawn)	KCNQ2 inh -6.09
CCC1(c2ccccc2)NC(=S)N(c2ccc(C)cc2)N1 (stereo not drawn)	KCNQ2 enhance 13
Cc1nc(N2CCN(c3ccccn3)CC2)c2c(C)c(C(=O)Nc3c(C)cc(Br)cc3C)sc2n1	KCNQ2 inh -7.9
Cc1cc(SCC(=O)OCC(=O)N(C)c2ccccc2)nc2ccccc12	none (no result: KCNQ2 enhance)
C=CCN(c1ccccc1)S(=O)(=O)c1cccc(C(=O)NCC(c2ccc(F)cc2)N2CCOCC2)c1 (stereo not drawn)	KCNQ2 inh -6
Cc1ccccc1C(=O)NC1CCN(CC(=O)Nc2ccccc2Cl)CC1	none
CC(=O)n1cc(N(C(=O)CCl)c2ccc([N+](=O)[O-])cc2)c2ccccc21	none (no result: KCNQ2 enhance)
Cc1nc2sccn2c(=O)c1S(=O)(=O)N1CCN(c2cccc(Cl)c2)CC1	none
Cc1cccc(C(=O)NC(=S)N2CCc3ccccc3C2)c1	KCNQ2 enhance 8.4
O=C(COc1cccc([N+](=O)[O-])c1)NN1C(=O)c2ccccc2C1=O	none
Cc1ccccc1CNC(=O)C1CCC(=O)N(Cc2cccc(F)c2)C1 (stereo not drawn)	KCNQ2 inh -6.3
COCCNC(=O)CN(C(=O)Cn1nnc2ccccc21)c1cccc(C)c1C	none (no result: KCNQ2 enhance)
Cc1ccc(S(=O)(=O)N2CCN(c3ccc(C(=O)N4CCOCC4)cc3[N+](=O)[O-])CC2)cc1	none
C=CCn1c(SCc2ccc(C(=O)OC)cc2)nnc1-c1sc(N)nc1C	none
Nc1nc(CSCCO)nc(Nc2ccccc2)n1	none
C=CCN1C(=O)c2ccc(C(=O)N(CCOC)c3c(N)n(CCCC)c(=O)[nH]c3=O)cc2C1=O	none (no result: KCNQ2 enhance)
Cc1nc(Oc2ccc(S(=O)(=O)N3CCOCC3)cc2Cl)c2c3c(sc2n1)CCCC3	none (no result: KCNQ2 enhance)
Cc1nc(NC(=S)NC(=O)c2cccs2)ccc1Br	KCNQ2 enhance 9.4
Cc1ccc(C2(CCNCc3ccco3)CCOC(C(C)C)C2)cc1 (stereo not drawn)	none (no result: KCNQ2 enhance)
CN(Cc1ccsc1)C(=O)CCc1nnc(CCCc2ccccc2)o1	none (no result: KCNQ2 enhance)
CCC(C)(C)n1nnnc1C(c1cc2cc(OC)ccc2[nH]c1=O)N1CCc2ccccc21 (stereo not drawn)	none
O=C(CN(C(=O)c1csnn1)c1cccc2c1CCCC2)NCc1ccccc1	none
Cc1ccc(N2C(=O)N(CC(=O)NC(c3ccccc3)c3ccccc3)C(=O)C2C)cc1 (stereo not drawn)	KCNQ2 inh -6
CN1CCN(c2ccc(Cl)cc2NC(=O)/C=C/c2ccc(F)cc2)CC1	KCNQ2 inh -5.6
Cc1cc(C)c(C(=O)COC(=O)[C@H](C)Nc2ccc(C(F)(F)F)cc2[N+](=O)[O-])c(C)c1	KCNQ2 inh -6.2
Cc1cc(Br)ccc1OCC(=O)NNC(=O)Cc1ccccc1	none
COc1ccc(CNC(=O)C(=O)NCC2OCCN2S(=O)(=O)c2ccccc2)cc1 (stereo not drawn)	none
COc1ccc(/C=C(/NC(=O)c2ccco2)C(=O)N2CCCCCC2)cc1OC	none
Cc1nn(C(C)C(=O)NCCCN2CCCCCC2)c(=O)c2c1sc1ccccc12 (stereo not drawn)	none (no result: KCNQ2 enhance)

Screening data: PubChem BioAssay, Johns Hopkins Ion Channel Center
